{"source": "the supplement of paper PMC12282887", "experiment_in_all_cases": "promoter activity interaction Z-score (Lux/OD deviation from empty-vector control); higher = stronger promoter induction by the compound", "key": {"[1]": {"tested_on": "E. coli BW25113 acrABp lux reporter", "how_it_was_run": "(§1)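 Every compound was given at four 1:2 dilutions, in biological duplicates, to E. coli BW25113 carrying low-copy luxCDABE promoter reporters in wild-type or single-gene deletion backgrounds. Growth in 40 µl LB Lennox in 384-well plates at 37°C was followed by OD600 and luminescence readings every 30 min for 12 h, integrated over 0–8 h for wild type and 1–9 h for deletion strains, with wells below 10% of the median growth value excluded. Scores are Z-transformed residuals of growth-normalised luminescence fitted against a control.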"}, "[2]": {"tested_on": "E. coli BW25113 micFp lux reporter", "how_it_was_run": "as §1"}, "[3]": {"tested_on": "E. coli BW25113 ompFp lux reporter", "how_it_was_run": "as §1"}, "[4]": {"tested_on": "E. coli BW25113 robp lux reporter", "how_it_was_run": "as §1"}, "[5]": {"tested_on": "E. coli BW25113 soxSp lux reporter", "how_it_was_run": "as §1"}, "[6]": {"tested_on": "E. coli BW25113 tolCp lux reporter", "how_it_was_run": "as §1"}, "[7]": {"details": "1.8 µg/ml, genetic background: wild type"}, "[8]": {"details": "1.8 µg/ml, genetic background: ΔmarA"}, "[9]": {"details": "1.8 µg/ml, genetic background: Δrob"}, "[10]": {"details": "1.8 µg/ml, genetic background: ΔsoxS"}, "[11]": {"details": "3.7 µg/ml, genetic background: wild type"}, "[12]": {"details": "3.7 µg/ml, genetic background: ΔmarA"}, "[13]": {"details": "3.7 µg/ml, genetic background: Δrob"}, "[14]": {"details": "3.7 µg/ml, genetic background: ΔsoxS"}, "[15]": {"details": "7.3 µg/ml, genetic background: wild type"}, "[16]": {"details": "7.3 µg/ml, genetic background: ΔmarA"}, "[17]": {"details": "7.3 µg/ml, genetic background: Δrob"}, "[18]": {"details": "7.3 µg/ml, genetic background: ΔsoxS"}, "[19]": {"details": "14.7 µg/ml, genetic background: wild type"}, "[20]": {"details": "14.7 µg/ml, genetic background: ΔmarA"}, "[21]": {"details": "14.7 µg/ml, genetic background: ΔsoxS"}}, "note": "± gives the standard deviation of the averaged measurements."}
{"smiles": "CC[C@H]1OC(=O)[C@H](C)[C@@H](O[C@H]2C[C@@](C)(OC)[C@@H](O)[C@H](C)O2)[C@H](C)[C@@H](O[C@@H]2O[C@H](C)C[C@H](N(C)C)[C@H]2O)[C@](C)(O)C[C@@H](C)C(=O)[C@H](C)[C@@H](O)[C@]1(C)O", "note": "[Erythromycin]", "values": [{"measurement": "promoter activity interaction Z-score", "setting": "[1]; [7]", "result": "0.453 ± 0.14"}, {"measurement": "promoter activity interaction Z-score", "setting": "[1]; [8]", "result": "0.681 ± 0.23"}, {"measurement": "promoter activity interaction Z-score", "setting": "[1]; [9]", "result": "0.159 ± 0.56"}, {"measurement": "promoter activity interaction Z-score", "setting": "[1]; [10]", "result": "0.201 ± 0.23"}, {"measurement": "promoter activity interaction Z-score", "setting": "[1]; [11]", "result": "0.762 ± 0.17"}, {"measurement": "promoter activity interaction Z-score", "setting": "[1]; [12]", "result": "-1.09 ± 0.061"}, {"measurement": "promoter activity interaction Z-score", "setting": "[1]; [13]", "result": "0.417 ± 0.063"}, {"measurement": "promoter activity interaction Z-score", "setting": "[1]; [14]", "result": "1.35 ± 1.5"}, {"measurement": "promoter activity interaction Z-score", "setting": "[1]; [15]", "result": "1.66 ± 0.12"}, {"measurement": "promoter activity interaction Z-score", "setting": "[1]; [16]", "result": "-0.406 ± 0.24"}, {"measurement": "promoter activity interaction Z-score", "setting": "[1]; [17]", "result": "1.7 ± 0.48"}, {"measurement": "promoter activity interaction Z-score", "setting": "[1]; [18]", "result": "2.23 ± 1.1"}, {"measurement": "promoter activity interaction Z-score", "setting": "[1]; [19]", "result": "7.47 ± 0.26"}, {"measurement": "promoter activity interaction Z-score", "setting": "[2]; [7]", "result": "0.913 ± 0.45"}, {"measurement": "promoter activity interaction Z-score", "setting": "[2]; [8]", "result": "-0.122 ± 0.027"}, {"measurement": "promoter activity interaction Z-score", "setting": "[2]; [9]", "result": "-0.273 ± 0.066"}, {"measurement": "promoter activity interaction Z-score", "setting": "[2]; [10]", "result": "0.0903 ± 0.17"}, {"measurement": "promoter activity interaction Z-score", "setting": "[2]; [11]", "result": "0.742 ± 0.35"}, {"measurement": "promoter activity interaction Z-score", "setting": "[2]; [12]", "result": "-0.1986 ± 0.0018"}, {"measurement": "promoter activity interaction Z-score", "setting": "[2]; [13]", "result": "-0.176 ± 0.13"}, {"measurement": "promoter activity interaction Z-score", "setting": "[2]; [14]", "result": "0.695 ± 0.24"}, {"measurement": "promoter activity interaction Z-score", "setting": "[2]; [15]", "result": "0.748 ± 0.99"}, {"measurement": "promoter activity interaction Z-score", "setting": "[2]; [16]", "result": "-0.167 ± 0.085"}, {"measurement": "promoter activity interaction Z-score", "setting": "[2]; [17]", "result": "-0.148 ± 0.073"}, {"measurement": "promoter activity interaction Z-score", "setting": "[2]; [18]", "result": "-0.224 ± 0.12"}, {"measurement": "promoter activity interaction Z-score", "setting": "[2]; [19]", "result": "-1.13 ± 0.77"}, {"measurement": "promoter activity interaction Z-score", "setting": "[2]; [20]", "result": "-0.537 ± 0.026"}, {"measurement": "promoter activity interaction Z-score", "setting": "[2]; [21]", "result": "-0.792 ± 0.2"}, {"measurement": "promoter activity interaction Z-score", "setting": "[3]; [7]", "result": "0.573 ± 0.45"}, {"measurement": "promoter activity interaction Z-score", "setting": "[3]; [8]", "result": "0.458 ± 0.21"}, {"measurement": "promoter activity interaction Z-score", "setting": "[3]; [9]", "result": "0.2177 ± 0.0014"}, {"measurement": "promoter activity interaction Z-score", "setting": "[3]; [10]", "result": "0.925 ± 0.37"}, {"measurement": "promoter activity interaction Z-score", "setting": "[3]; [11]", "result": "0.894 ± 0.58"}, {"measurement": "promoter activity interaction Z-score", "setting": "[3]; [12]", "result": "0.288 ± 0.31"}, {"measurement": "promoter activity interaction Z-score", "setting": "[3]; [13]", "result": "1.58 ± 1.1"}, {"measurement": "promoter activity interaction Z-score", "setting": "[3]; [14]", "result": "2.48 ± 1.1"}, {"measurement": "promoter activity interaction Z-score", "setting": "[3]; [15]", "result": "1.78 ± 0.84"}, {"measurement": "promoter activity interaction Z-score", "setting": "[3]; [16]", "result": "1.17 ± 0.52"}, {"measurement": "promoter activity interaction Z-score", "setting": "[3]; [17]", "result": "1.96 ± 2"}, {"measurement": "promoter activity interaction Z-score", "setting": "[3]; [18]", "result": "1.97 ± 0.072"}, {"measurement": "promoter activity interaction Z-score", "setting": "[3]; [19]", "result": "-0.66 ± 0.73"}, {"measurement": "promoter activity interaction Z-score", "setting": "[3]; [21]", "result": -1.6}, {"measurement": "promoter activity interaction Z-score", "setting": "[4]; [7]", "result": "-0.139 ± 0.59"}, {"measurement": "promoter activity interaction Z-score", "setting": "[4]; [8]", "result": "-0.666 ± 0.22"}, {"measurement": "promoter activity interaction Z-score", "setting": "[4]; [9]", "result": "-0.816 ± 0.1"}, {"measurement": "promoter activity interaction Z-score", "setting": "[4]; [10]", "result": "-0.469 ± 0.72"}, {"measurement": "promoter activity interaction Z-score", "setting": "[4]; [11]", "result": "-0.638 ± 0.12"}, {"measurement": "promoter activity interaction Z-score", "setting": "[4]; [12]", "result": "-2.16 ± 0.55"}, {"measurement": "promoter activity interaction Z-score", "setting": "[4]; [13]", "result": "-1.32 ± 0.2"}, {"measurement": "promoter activity interaction Z-score", "setting": "[4]; [14]", "result": "-0.16 ± 0.77"}, {"measurement": "promoter activity interaction Z-score", "setting": "[4]; [15]", "result": "-2.01 ± 0.31"}, {"measurement": "promoter activity interaction Z-score", "setting": "[4]; [16]", "result": "-2.33 ± 0.13"}, {"measurement": "promoter activity interaction Z-score", "setting": "[4]; [17]", "result": "-2.18 ± 0.23"}, {"measurement": "promoter activity interaction Z-score", "setting": "[4]; [18]", "result": "-2.29 ± 0.77"}, {"measurement": "promoter activity interaction Z-score", "setting": "[4]; [19]", "result": "-2.43 ± 0.2"}, {"measurement": "promoter activity interaction Z-score", "setting": "[4]; [20]", "result": "-3.56 ± 0.35"}, {"measurement": "promoter activity interaction Z-score", "setting": "[5]; [7]", "result": "0.111 ± 0.015"}, {"measurement": "promoter activity interaction Z-score", "setting": "[5]; [8]", "result": "0.214 ± 0.046"}, {"measurement": "promoter activity interaction Z-score", "setting": "[5]; [9]", "result": "-0.111 ± 0.089"}, {"measurement": "promoter activity interaction Z-score", "setting": "[5]; [10]", "result": "0.0397 ± 0.3"}, {"measurement": "promoter activity interaction Z-score", "setting": "[5]; [11]", "result": "-0.0179 ± 0.043"}, {"measurement": "promoter activity interaction Z-score", "setting": "[5]; [12]", "result": "-0.0482 ± 0.098"}, {"measurement": "promoter activity interaction Z-score", "setting": "[5]; [13]", "result": "0.228 ± 0.28"}, {"measurement": "promoter activity interaction Z-score", "setting": "[5]; [14]", "result": "0.647 ± 0.18"}, {"measurement": "promoter activity interaction Z-score", "setting": "[5]; [15]", "result": "0.0493 ± 0.044"}, {"measurement": "promoter activity interaction Z-score", "setting": "[5]; [16]", "result": "0.351 ± 0.19"}, {"measurement": "promoter activity interaction Z-score", "setting": "[5]; [17]", "result": "0.215 ± 0.16"}, {"measurement": "promoter activity interaction Z-score", "setting": "[5]; [18]", "result": "1.65 ± 0.52"}, {"measurement": "promoter activity interaction Z-score", "setting": "[5]; [19]", "result": "0.956 ± 0.22"}, {"measurement": "promoter activity interaction Z-score", "setting": "[5]; [20]", "result": "0.78 ± 0.098"}, {"measurement": "promoter activity interaction Z-score", "setting": "[5]; [21]", "result": "3.05 ± 2.9"}, {"measurement": "promoter activity interaction Z-score", "setting": "[6]; [7]", "result": "0.39 ± 0.18"}, {"measurement": "promoter activity interaction Z-score", "setting": "[6]; [8]", "result": "-0.768 ± 0.45"}, {"measurement": "promoter activity interaction Z-score", "setting": "[6]; [9]", "result": "-0.66 ± 0.14"}, {"measurement": "promoter activity interaction Z-score", "setting": "[6]; [10]", "result": "-0.318 ± 0.13"}, {"measurement": "promoter activity interaction Z-score", "setting": "[6]; [11]", "result": "0.0127 ± 0.24"}, {"measurement": "promoter activity interaction Z-score", "setting": "[6]; [12]", "result": "-1.38 ± 0.97"}, {"measurement": "promoter activity interaction Z-score", "setting": "[6]; [13]", "result": "-0.333 ± 1.4"}, {"measurement": "promoter activity interaction Z-score", "setting": "[6]; [14]", "result": "-0.0456 ± 0.47"}, {"measurement": "promoter activity interaction Z-score", "setting": "[6]; [15]", "result": "0.177 ± 1.4"}, {"measurement": "promoter activity interaction Z-score", "setting": "[6]; [16]", "result": "-0.63 ± 0.74"}, {"measurement": "promoter activity interaction Z-score", "setting": "[6]; [17]", "result": "0.449 ± 2.3"}, {"measurement": "promoter activity interaction Z-score", "setting": "[6]; [18]", "result": "0.434 ± 0.85"}, {"measurement": "promoter activity interaction Z-score", "setting": "[6]; [19]", "result": "1.66 ± 1.9"}, {"measurement": "promoter activity interaction Z-score", "setting": "[6]; [20]", "result": "-1.14 ± 3.2"}, {"measurement": "promoter activity interaction Z-score", "setting": "[6]; [21]", "result": "0.542 ± 0.66"}]}
